For this experiment, the target named is Genome polyprotein (Dengue virus type 2 (strain 16681-PDK53)) (UniProt P29991). Briefly: Dengue-2 NS5 methyltransferase inhibitors, primary screen, biochemical, confirmation dose response (AID 588689). To be noted: Dengue-2 NS5 methyltransferase capping enzyme assay, at 25 µM, stronger effect = higher value.
Where [1] appears, read: measured here: pilot screen replicate inhibition.

The structures appear in SMILES notation. Screen size: about 340,000 compounds; about 1,000 (0.29%) were called active. No stated cut-off is given here; in the data, inconclusive means inhibition above about 29% without an active follow-up result; inactive means below that. A selection follows. Measured potencies and affinities stand elsewhere.

The inhibition is the drop in the measured response relative to a control, in per cent.

Consider `O=C(c1ccc2c3c(cccc13)CC2)C1CCCN(Cc2ccncc2)C1` (stereo unspecified), for which the inhibition was -3.47% (inactive).
Take `O=C(c1ccc2c3c(cccc13)CC2)C1CCCN(Cc2cccnc2)C1` (stereo unspecified): the inhibition is -8.53% (inactive).
Same read-out and setting: next, `O=C(NCCO)C(=O)NCC(c1cccs1)S(=O)(=O)c1ccc(F)cc1` (stereo unspecified): 0% (inactive); `CC(C)C[C@@H](CNC(=O)OC(C)(C)C)NC(=O)c1nc[nH]c1C(=O)N[C@@H](CC(C)C)C(=O)CNC[C@H](CC(C)C)NC(=O)c1nc[nH]c1C(=O)N[C@@H](Cc1c[nH]c2ccccc12)C(=O)OC(C)(C)C`: -7.03% (inactive).
Same read-out and setting: the value for `CC1(C)CC(=O)C=C(C(=O)N2CCCC(C(=O)c3cc(F)ccc3F)C2)O1` (stereo unspecified) was -6.28% (inactive).
Still for that read-out and setting: next, `CCN(C1CCCCC1)S(=O)(=O)CCNC(=O)c1ccc2c(c1)OCO2`: -2.2% (inactive).
On to `c1ccc2c(-n3cccn3)cccc2c1`, for which the inhibition is -11.8% (inactive).
In the case of `Cc1ccn(-c2cc(O)c(-n3ccc(C)n3)cc2O)n1`, the inhibition was -6.11% (inactive).
For `CCOc1ccccc1C(=O)OCC(=O)Nc1ccc(OC(F)F)cc1`, the inhibition is 0.68% (inactive). Besides, under setting [1], the inhibition was -8.52%.
Take `COc1ccccc1/C=C1\SC(=S)N(N2C(=O)CCCC2=O)C1=O`: the inhibition was 0% (inactive).
Still for that read-out and setting: next, `COc1ccc(OC)c(/C=C2\SC(=S)N(NS(=O)(=O)c3ccccc3)C2=O)c1`: 43.4% (inactive); `COc1ccccc1/C=C1\SC(=S)N(Nc2nc(C)cc(C)n2)C1=O`: 7.21% (inactive); `COc1ccc(/C=C2\SC(=S)N(NS(=O)(=O)c3ccc(C)cc3)C2=O)c(OC)c1`: 16.5% (inactive).
The same measure, in the same setting: next, `Cc1cc2cc(C#N)c(SCC(=O)Nc3nonc3C)nc2cc1C`: 3.66% (inactive); `O=C(CSc1nnc2ccccn12)NC(=O)c1cccc([N+](=O)[O-])c1`: -2.72% (inactive).
Still for that read-out and setting: next, `Cc1nc(NN)nc(NCc2ccccc2)n1`: -1.54% (inactive); `CC[C@H]1c2[nH]c3ccccc3c2C[C@@H]2C(=O)N(c3ccc(F)cc3)C(=O)N21`: 0% (inactive).
On to `Cc1ccc(C(=O)NNC(=O)C2CSC3(C)CCC(=O)N23)cc1` (stereo unspecified), for which the inhibition was 5.19% (inactive).
Same read-out and setting: the value for `Cc1cc(=O)[nH]c(SCC(=O)Nc2nnc(SCc3ccccc3)s2)n1` was -1.48% (inactive).
The same measure, in the same setting: next, `CC(=O)Nc1c(O)nc(SCC(=O)Nc2nnc(SCc3ccccc3)s2)[nH]c1=O`: 3.91% (inactive).
For `COc1cccc(CN2CCNC(=O)C2CC(=O)NCCc2ccccn2)c1` (stereo unspecified), the inhibition is -3.12% (inactive).
Same read-out and setting: next, `Cc1occc1C(=O)Nc1cnn(CCCC(=O)O)c1`: 0.32% (inactive); `O=C(CC(=O)NN=C1CCCCCC1)NCc1cccnc1`: -7.12% (inactive); `COc1cc(/C=C2\SC(=S)N(CC(=O)O)C2=O)ccc1OC(=O)c1ccco1`: -6.52% (inactive).
The same measure, in the same setting: next, `CCOc1cc(/C=C2/SC(=S)N(Cc3ccccc3)C2=O)ccc1O`: -16.7% (inactive); `COc1cc(/C=C2/SC(=S)N(CC(=O)O)C2=O)ccc1OC(=O)c1ccco1`: -8.15% (inactive).
The same measure, in the same setting: the value for `CCOc1ccc(/C=C2\SC(=S)N(CCC(=O)O)C2=O)cc1` was 10.9% (inactive); that for `CCn1c(O)c(/C=C2\C=NN=C2c2ccccc2)sc1=S` was 1.56% (inactive).
With `Cc1ccc(C2=NN(C(=O)CCC(=O)O)C(c3ccc4c(c3)OCO4)C2)cc1` (stereo unspecified), the inhibition was -1.55% (inactive).
Still for that read-out and setting: next, `COc1ccc(CNC(=O)CN(Cc2ccccc2F)C(=O)c2csnn2)cc1`: -7.27% (inactive); `CCc1cccc2c1NC(=O)C21N2CCCC2C(C(=O)c2ccc3ccccc3c2)C12C(=O)Nc1ccccc12` (stereo unspecified): -10.4% (inactive).
Still for that read-out and setting: the value for `Cc1c(Cl)cccc1NC(=O)CC1Sc2ccccc2NC1=O` (stereo unspecified) was -2.59% (inactive); that for `O=C(O)c1ccc(C(=O)C(=O)c2ccccc2)cc1` was -3.83% (inactive).
The same measure, in the same setting: next, `CCN(CC)c1ccc(C(=O)O)cc1`: -2.67% (inactive).
Take `O=C(Oc1ccc(/C=N/NC(=O)c2ccccn2)cc1)c1cccc(F)c1`: the inhibition is 0.65% (inactive).
With `O=S(=O)(c1ccccc1)c1nc(-c2ccc(F)cc2)oc1NCC1CCCO1` (stereo unspecified), the inhibition was -1.48% (inactive).
The same measure, in the same setting: the value for `CC(C)NC(=O)C(=O)Nc1ccc2c(c1)N(S(=O)(=O)c1cccs1)CCC2` was 2.2% (inactive).
Still for that read-out and setting: the value for `c1coc(Cn2c(-c3ccco3)nc3ccccc32)c1` was -8.81% (inactive); that for `CCn1c(-c2ccco2)nc2ccccc21` was -5.14% (inactive).
As for `O=C(CCc1nc(-c2ccc(Cl)cc2)no1)NCc1ccccc1CN1CCOCC1`, the inhibition was 1.12% (inactive).
On to `O=C(C=Cc1cccc(Cl)c1)c1ccccc1`, for which the inhibition is -41.2% (inactive).
Still for that read-out and setting: next, `CN(C)c1ccc(/C=C(\C#N)C(=O)c2ccccc2)cc1`: -80.6% (inactive).
In the case of `CNC(=S)N(CCN(C)C)Cc1cc2cc3c(cc2[nH]c1=O)OCO3`, the inhibition was -3.53% (inactive).
The same measure, in the same setting: next, `Cn1c(=O)cc(N)n(-c2ccccc2)c1=O`: 1.3% (inactive).
Same read-out and setting: next, `O=C1c2ccccc2COc2ccc(O)cc21`: 4% (inactive).
On to `Cc1ccnc(N2CCC(C(=O)Nc3ccc4c(c3)CCC4)CC2)n1`, for which the inhibition was -1.37% (inactive). Besides, the inhibition under setting [1] is -2.12%.
For the compound `CCc1nnc(NC(=O)CSc2nc(-c3ccc(OC)cc3)ns2)s1`, the inhibition is -9.71% (inactive).
Still for that read-out and setting: the value for `CN(C)c1ccc(C(=O)c2ccccc2C(=O)O)c(O)c1` was -0.81% (inactive).
Regarding `CCN(CC)c1ccc(C(=O)c2ccccc2C(=O)O)c(O)c1`, the inhibition is 8.17% (inactive). For the same compound, under setting [1], the inhibition turned out to be 6.25%.
Regarding `Cc1nc(N)nc(N(C)c2ccccc2)c1Br`, the inhibition was 3.09% (inactive).
As to `O=C(COC(=O)C1CCN(S(=O)(=O)c2cccc3cccnc23)CC1)c1ccc([N+](=O)[O-])cc1`, the inhibition is -7.6% (inactive).
Take `O=S(=O)(Cc1ccccc1)N1CCN(Cc2ccc(F)cc2Cl)CC1`: the inhibition is -4.55% (inactive).
Same read-out and setting: the value for `COc1ccc(N=C(c2ccccc2)c2c(C)[nH]n(-c3ccccc3)c2=O)c(OC)c1` was -10.3% (inactive); that for `COc1ccc(C(C[N+](=O)[O-])c2c(C)[nH]n(-c3ccccc3)c2=O)cc1` (stereo unspecified) was -13.7% (inactive); that for `COc1cc(C(c2c(C)[nH][nH]c2=O)c2c(C)[nH][nH]c2=O)cc(OC)c1OC` was 1.7% (inactive).
Take `COc1ccc(C(c2c(C)n(C)n(-c3ccccc3)c2=O)c2c(C)n(C)n(-c3ccccc3)c2=O)cc1OC`: the inhibition is -2.72% (inactive).
On the same count and under the same terms, next, `Nc1nccc(/C=C/c2c(Cl)cccc2Cl)n1`: -5.43% (inactive); `Cn1c(=O)c2c(SCc3ccccc3)nc(C3CC3)nc2n(C)c1=O`: -11.1% (inactive).

These data come from PubChem BioAssay AID588689 (Southern Research Specialized Biocontainment Screening …, 2011).
